# KLK7 zymogen act: activators of human kallikrein-7 zymogen | P49862 | purified proKLK7, EDANS-DABCYL substrate fluorescence; 100% is mature enzyme control, 0% vehicle | activation, % at 7 µM | 370,000 tested, 0.9% active;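 active = activation above the mean of all tested compounds plus 3 SD, computed per campaign excluding outliers beyond control limits, cut at about 13% in these data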
# Target sequence (P49862 whole entry, looked up): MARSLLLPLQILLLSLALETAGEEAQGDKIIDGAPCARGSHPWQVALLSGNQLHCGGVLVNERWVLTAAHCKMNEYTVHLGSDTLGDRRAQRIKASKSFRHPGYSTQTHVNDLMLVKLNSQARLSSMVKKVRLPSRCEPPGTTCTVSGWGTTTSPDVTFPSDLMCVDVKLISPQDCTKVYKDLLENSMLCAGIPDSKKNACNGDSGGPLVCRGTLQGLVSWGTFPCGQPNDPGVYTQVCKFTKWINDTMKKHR
# GC-B act: GC-B (human) receptor activation; P20594; HEK293-GC-B cells, CNP EC30, cGMP TR-FRET; 0% at EC30 CNP, 100% saturating CNP; activation, % at 10 µM; 370,000 tested, 0.11% active; AID 1920062;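 active = activation at 10 µM reaching about 35% in either raw or pattern-adjusted values, limit read from the data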
# ADAM17 inh: ADAM17 inhibition, QFRET primary screen; 370,000 tested, 0.83% active; recombinant ADAM17, EDANS/DABCYL FRET peptide cleavage; inhibition, % at 6.95 µM; AID 720648;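 active = inhibition above the mean of compounds lying between control limits plus 3 SD, set per campaign, cut at about 8.5% in these data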;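 note: 0% = DMSO-only wells as the low control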
# ADAM10 inh: inhibitors of human ADAM10 | O14672 | recombinant ADAM10, EDANS/DABCYL FRET peptide cleavage, 3 h | inhibition, % at 7 µM | 370,000 tested, 0.62% active;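 active = inhibition above a per-campaign cutoff equal to the mean of compounds falling between control-based bounds plus 3 SD, cut at about 20% in these data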;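 note: 0% = DMSO wells while the 100% control is not disclosed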
# GC-A act: GC-A (human) enzyme activation. P16066. HEK293 GC-A cells, cGMP TR-FRET, EC30 ANP; 0% at EC30 ANP, 100% saturating ANP. activation, % at 10 µM. 370,000 tested, 0.14% active. AID 1671463; in the data active = activation above about 40%
# ADAM10 counter: inhibits human ADAM10 in ADAM17 exosite counter-screen. shares compounds with ADAM17 inh. recombinant ADAM10, EDANS/DABCYL FRET peptide cleavage, 3 h. inhibition, % at 6.95 µM. 2,900 tested, 47% active. AID 743256;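 active = mean inhibition over the triplicate runs exceeds the activity threshold set in the earlier primary screen, cut at about 20% in these data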;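 note: 0% = DMSO wells and 100% = marimastat wells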
# ADAM17 confirm: confirmation of inhibitors of human ADAM17. shares compounds with ADAM17 inh. recombinant ADAM17, EDANS/DABCYL QFRET peptide cleavage. inhibition, % at 6.95 µM. 2,900 tested, 65% active;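 active = mean inhibition across replicates above the hit cutoff set in the primary screen, cut at about 8.5% in these data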;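 note: 0% = DMSO wells and 100% = marimastat wells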
# Active calls of the source: *; i = inactive; x = no result shown. Rows were chosen to be rich in hits. Some 2.2% of all compounds tested hit in one or more screens of this group.
SMILES,KLK7 zymogen act,GC-B act,ADAM17 inh,ADAM10 inh,GC-A act,ADAM10 counter,ADAM17 confirm
CC1CCCN(C(=O)COC(=O)COc2ccc(C#N)cc2)C1 (stereo not given),1,0,-2,-11,-2,x,x
CC1=NN(c2ccccc2)C(=O)/C1=C/c1cccs1,0,-5,10*,18,0,1,0
CC1CCCC(C)N1C(=O)COC(=O)COc1ccc(C#N)cc1 (stereo not given),0,-1,9.8*,2,-5,4,7
CC(C)(C)NC(=O)NC(=O)COC(=O)CCCc1c[nH]c2ccccc12,0,-1,12*,17,-6,13,8
COc1ccc(N2CCCN(CC(=O)Nc3ccccc3C)CC2)cc1,0,-1,2,-3,0,x,x
COc1ccc(-c2n[nH]c(C)c2-c2ccc(Cl)cc2)c(O)c1OC,0,-9,11*,10,6,22*,8
CCCCCCCCN1C(=O)[C@@H](CC(=O)N2CCSCC2)C[C@@]2(C(=O)OC)C1=C[C@H](C(C)C)O[C@@H]2C1CC1,0,-6,-2,-4,-4,x,x
COc1ccc(O)c(-c2c(-c3ccc(Cl)cc3)n[nH]c2C)c1,0,-22,0,4,-12,x,x
CCCCCCSC1=C(C#N)C(=O)NC2(CCCCC2)S1,0,-1,9.0*,12,8,19,9.0*
Cc1ccc(S(=O)(=O)N2CCN(C(=O)COC(=O)c3ncc(Cl)c(Cl)c3Cl)CC2)c(C)c1,1,3,9.0*,-11,1,8,8.9*
COc1cc(Cn2c3ccc(NC(=O)NCc4ccc(F)cc4)cc3c(=O)n2C)ccc1F,3,0,-478,i,0,x,x
CN(C(=O)COC(=O)c1ccccc1SCC(=O)N1CCCC1)C1CCS(=O)(=O)C1 (stereo not given),0,8,9.0*,16,1,-12,0
Cc1cc(SCC(=O)Nc2cccc(S(=O)(=O)NC3=NCCCCC3)c2)c(C)cc1Br,0,-2,11*,15,-5,28*,18*
O=C(c1ccc2ncsc2c1)N1CCN(c2ccccc2Cl)CC1,0,-5,-5,-4,3,x,x
Oc1ccccc1CN1CCCC(N2CCN(c3cccc(C(F)(F)F)c3)CC2)C1 (stereo not given),0,3,9.0*,11,3,24*,19*
COC(=O)[C@]1(C#N)CC(=O)N(C)[C@@H]1c1ccccc1,0,-8,3,1,2,x,x
O=S(=O)(CC1NCc2ccccc21)NCc1ccc(F)cc1 (stereo not given),-1,-1,3,3,-1,x,x
COc1ccc(CN2CN3Cc4ccc(C)cc4C3CS2(=O)=O)cc1 (stereo not given),0,6,1,3,1,x,x
Cc1cc(SCC(=O)c2ccc(O)c(O)c2)n2nc(C)c(-c3ccccc3)c2n1,0,3,9.9*,18,-1,14,14*
CCOc1cc(/C=N/NC(=O)COc2ccc(Cl)cc2)ccc1OS(=O)(=O)c1ccccc1,1,-4,14*,18,0,37*,17*
COCCN1Cc2cc(C(=O)OC)c3c(c2C1=O)c1cc(OC)ccc1n3C(=O)c1ccccc1,2,13,-10,-21,3,x,x
O=C(Cc1ccc(S(=O)(=O)N2CCCCC2)s1)Nc1ccc(F)c(F)c1,0,0,10.0*,20,2,36*,13*
OC(c1ccccc1)(c1ccccc1)C1CCN(CCCOc2cccc(C(F)(F)F)c2)CC1,0,-6,9.9*,13,-9,27*,19*
CCOP(=O)(OCC)c1nc(-c2ccccc2Cl)oc1N1CCOCC1,0,2,-8,-24,-1,x,x
O=C1NC2(CCCC2)N=C1c1ccc(Cl)cc1,-1,0,9.6*,15,3,12,5
SMILES,KLK7 zymogen act,GC-B act,ADAM17 inh,ADAM10 inh,GC-A act,ADAM10 counter,ADAM17 confirm
COC(=O)c1cc(-c2cc(Cl)cc(Cl)c2)c(=O)n2c1CCC2,-1,-1,-5,-5,-2,x,x
CCN(CC)C(=O)COc1ccc2c3c(c(=O)oc2c1C)CCCC3,2,4,-93,-255,3,x,x
Cc1ccc(Cn2c(=O)c3c(nc4n3CCCN4Cc3ccccc3)n(C)c2=O)cc1,1,6,10*,6,6,15,5
C/C(=C\c1ccc(C(=O)O)cc1)c1ccc2c(c1)C(C)(C)CCC2(C)C,0,-11,9.0*,6,-6,6,5
CCC(C)N(C(=O)COC(=O)c1ccccc1SCC(=O)N1CCCC1)C1CCS(=O)(=O)C1 (stereo not given),-1,3,0,7,4,x,x
CCC(C(=O)O)N1C(=O)/C(=C/c2cccn2C)SC1=S (stereo not given),0,1,8.8*,19,1,17,12*
Cc1cccc(N2CCN(C(=O)c3ccc4ncsc4c3)CC2)c1C,0,-3,8.9*,8,-4,1,1
O=C(Nc1ccn(Cc2c(F)c(F)cc(F)c2F)n1)c1ccc(COc2ccccc2Cl)cc1,x,1,x,x,3,x,x
Cc1ccc(S(=O)(=O)NCCC(=O)Nc2ccc(Cl)c(Cl)c2)cc1,0,2,9.2*,18,-7,25*,15*
COc1ccc(-c2noc(C3CCCN(C(=O)N[C@@H]4C[C@H]4c4ccccc4)C3)n2)cc1 (stereo not given in full),0,-20,0,6,-15,x,x
O=C(c1cccc(F)c1)n1ccc2ccc(-c3ccc4ccn(Cc5ccccc5)c4c3)cc21,-20,1,-10,-35,3,x,x
O=C(Nc1ccc(F)cc1Cl)C1CCCN1S(=O)(=O)c1cccc2cccnc12 (stereo not given),1,6,1,-3,-1,x,x
CC(O)(c1ccccc1)c1nc(-c2ccc(Cl)cc2)cs1 (stereo not given),4,-7,-1,11,3,x,x
CC(=O)Nc1ccc(S(=O)(=O)NC(C)CCc2ccccc2)cc1 (stereo not given),-1,4,-4,3,-6,x,x

# Source: PubChem BioAssay
